Reference: the supplement of paper PMC11732987, “Enantioselective OTUD7B fragment discovery through chemoproteomics screening and high-throughput optimisation” (Communications Chemistry, 2025)

Tests used:
Assay in all cases: log2 ratio of Biotin-Ahx-Ub-VS probe labelling (fragment/DMSO); higher = less target engagement (more negative = stronger competition), active = hit call of the paper (q ≤ 0.05, log2 ratio ≤ -1)
Details in all cases: compound concentration: 200 uM; treatment time: 3 h
[1] = target: USP9X (UniProt Q93008)
Outline: (§1)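 HEK293T lysate (495 µg per sample, in Tris/CHAPS/IGEPAL buffer with protease inhibitors) was exposed in triplicate for 3 h to fragment at 200 µM or to vehicle, then to Biotin-Ahx-Ub-VS at 0.5 µM final for 1 h. Labelled DUBs were enriched on NeutrAvidin, digested with LysC and trypsin, and analysed by diaPASEF LC-MS/MS. Spectronaut label-free quantities were normalised to the global median, and values are average log2 ratios of fragment over vehicle from an unpaired t-test. Only proteins with ≥2 unique peptides were used.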

[2] = target: UniProt O00487
Sequence of UniProt O00487 (O00487 whole entry): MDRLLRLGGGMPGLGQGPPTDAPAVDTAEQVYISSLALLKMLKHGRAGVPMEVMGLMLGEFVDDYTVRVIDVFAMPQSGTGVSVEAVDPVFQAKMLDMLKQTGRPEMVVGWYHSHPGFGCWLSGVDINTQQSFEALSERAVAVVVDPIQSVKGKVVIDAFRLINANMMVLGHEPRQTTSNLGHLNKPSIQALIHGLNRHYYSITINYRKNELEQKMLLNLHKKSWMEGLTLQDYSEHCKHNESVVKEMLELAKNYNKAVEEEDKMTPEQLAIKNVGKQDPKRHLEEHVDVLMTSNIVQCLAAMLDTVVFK
Outline: as §1

[3] = target: UniProt O00507
Sequence of UniProt O00507 (O00507 whole entry): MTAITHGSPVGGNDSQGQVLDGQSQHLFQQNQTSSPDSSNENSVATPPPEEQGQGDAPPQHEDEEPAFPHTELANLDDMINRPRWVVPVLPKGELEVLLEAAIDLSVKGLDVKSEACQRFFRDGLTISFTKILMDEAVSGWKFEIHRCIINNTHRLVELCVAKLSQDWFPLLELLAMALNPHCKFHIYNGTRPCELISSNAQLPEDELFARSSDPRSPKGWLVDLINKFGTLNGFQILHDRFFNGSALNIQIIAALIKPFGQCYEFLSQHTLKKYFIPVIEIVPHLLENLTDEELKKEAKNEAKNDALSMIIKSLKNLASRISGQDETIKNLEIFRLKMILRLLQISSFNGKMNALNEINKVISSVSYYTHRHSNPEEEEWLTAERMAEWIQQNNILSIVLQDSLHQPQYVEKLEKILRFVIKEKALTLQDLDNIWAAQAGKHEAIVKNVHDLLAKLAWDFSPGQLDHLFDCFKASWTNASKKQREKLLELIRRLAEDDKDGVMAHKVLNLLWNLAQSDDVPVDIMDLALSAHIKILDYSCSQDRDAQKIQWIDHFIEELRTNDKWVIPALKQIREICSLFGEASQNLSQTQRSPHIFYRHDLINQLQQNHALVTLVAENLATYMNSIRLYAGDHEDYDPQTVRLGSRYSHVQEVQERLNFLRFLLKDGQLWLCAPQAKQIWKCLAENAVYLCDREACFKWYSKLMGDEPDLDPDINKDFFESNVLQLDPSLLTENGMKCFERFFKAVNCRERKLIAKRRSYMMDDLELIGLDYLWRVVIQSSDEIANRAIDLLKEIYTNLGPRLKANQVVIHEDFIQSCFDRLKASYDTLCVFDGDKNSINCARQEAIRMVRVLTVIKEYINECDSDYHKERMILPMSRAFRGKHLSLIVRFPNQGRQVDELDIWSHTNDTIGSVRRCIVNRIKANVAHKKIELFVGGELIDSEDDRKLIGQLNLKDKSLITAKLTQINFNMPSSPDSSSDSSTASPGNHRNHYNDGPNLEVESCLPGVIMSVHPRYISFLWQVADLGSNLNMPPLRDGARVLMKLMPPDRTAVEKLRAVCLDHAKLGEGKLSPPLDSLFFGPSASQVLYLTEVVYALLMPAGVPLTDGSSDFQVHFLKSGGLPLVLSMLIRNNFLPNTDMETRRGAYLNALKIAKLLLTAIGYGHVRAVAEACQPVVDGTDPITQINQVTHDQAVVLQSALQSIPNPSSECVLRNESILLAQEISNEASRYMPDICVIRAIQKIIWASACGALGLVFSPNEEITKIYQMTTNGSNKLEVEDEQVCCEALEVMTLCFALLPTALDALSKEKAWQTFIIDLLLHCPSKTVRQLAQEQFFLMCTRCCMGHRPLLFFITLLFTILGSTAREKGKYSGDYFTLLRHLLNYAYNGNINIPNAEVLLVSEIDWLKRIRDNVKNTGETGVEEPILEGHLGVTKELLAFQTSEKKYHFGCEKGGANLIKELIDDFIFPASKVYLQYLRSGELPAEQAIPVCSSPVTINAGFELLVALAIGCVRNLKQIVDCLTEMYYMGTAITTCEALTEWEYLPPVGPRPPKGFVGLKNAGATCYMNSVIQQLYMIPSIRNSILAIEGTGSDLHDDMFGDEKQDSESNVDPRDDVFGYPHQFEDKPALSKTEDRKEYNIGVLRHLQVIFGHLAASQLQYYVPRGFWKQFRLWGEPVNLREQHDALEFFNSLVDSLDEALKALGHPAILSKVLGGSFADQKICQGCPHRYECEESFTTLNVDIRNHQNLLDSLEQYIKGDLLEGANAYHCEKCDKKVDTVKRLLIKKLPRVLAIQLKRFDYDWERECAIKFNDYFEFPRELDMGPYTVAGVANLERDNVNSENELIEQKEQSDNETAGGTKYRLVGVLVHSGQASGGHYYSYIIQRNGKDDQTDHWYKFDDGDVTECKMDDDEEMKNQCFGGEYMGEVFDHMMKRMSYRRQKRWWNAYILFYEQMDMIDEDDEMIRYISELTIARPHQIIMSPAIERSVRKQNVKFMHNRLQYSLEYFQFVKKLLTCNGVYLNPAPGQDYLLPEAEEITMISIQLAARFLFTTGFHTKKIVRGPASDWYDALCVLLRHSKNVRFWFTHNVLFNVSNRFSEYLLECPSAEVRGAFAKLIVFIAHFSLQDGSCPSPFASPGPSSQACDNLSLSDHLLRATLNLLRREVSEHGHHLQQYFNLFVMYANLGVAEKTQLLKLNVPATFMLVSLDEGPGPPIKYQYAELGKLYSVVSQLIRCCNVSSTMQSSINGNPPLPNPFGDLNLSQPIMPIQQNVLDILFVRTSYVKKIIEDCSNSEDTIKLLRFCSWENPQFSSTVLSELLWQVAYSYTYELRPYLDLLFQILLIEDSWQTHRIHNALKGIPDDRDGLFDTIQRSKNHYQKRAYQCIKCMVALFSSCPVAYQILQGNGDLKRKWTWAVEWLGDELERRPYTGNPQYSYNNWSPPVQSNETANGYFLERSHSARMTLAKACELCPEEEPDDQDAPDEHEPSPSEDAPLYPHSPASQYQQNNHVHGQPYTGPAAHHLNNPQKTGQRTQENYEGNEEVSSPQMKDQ
Outline: as §1

[4] = target: UniProt P51784
Sequence of UniProt P51784 (P51784 whole entry): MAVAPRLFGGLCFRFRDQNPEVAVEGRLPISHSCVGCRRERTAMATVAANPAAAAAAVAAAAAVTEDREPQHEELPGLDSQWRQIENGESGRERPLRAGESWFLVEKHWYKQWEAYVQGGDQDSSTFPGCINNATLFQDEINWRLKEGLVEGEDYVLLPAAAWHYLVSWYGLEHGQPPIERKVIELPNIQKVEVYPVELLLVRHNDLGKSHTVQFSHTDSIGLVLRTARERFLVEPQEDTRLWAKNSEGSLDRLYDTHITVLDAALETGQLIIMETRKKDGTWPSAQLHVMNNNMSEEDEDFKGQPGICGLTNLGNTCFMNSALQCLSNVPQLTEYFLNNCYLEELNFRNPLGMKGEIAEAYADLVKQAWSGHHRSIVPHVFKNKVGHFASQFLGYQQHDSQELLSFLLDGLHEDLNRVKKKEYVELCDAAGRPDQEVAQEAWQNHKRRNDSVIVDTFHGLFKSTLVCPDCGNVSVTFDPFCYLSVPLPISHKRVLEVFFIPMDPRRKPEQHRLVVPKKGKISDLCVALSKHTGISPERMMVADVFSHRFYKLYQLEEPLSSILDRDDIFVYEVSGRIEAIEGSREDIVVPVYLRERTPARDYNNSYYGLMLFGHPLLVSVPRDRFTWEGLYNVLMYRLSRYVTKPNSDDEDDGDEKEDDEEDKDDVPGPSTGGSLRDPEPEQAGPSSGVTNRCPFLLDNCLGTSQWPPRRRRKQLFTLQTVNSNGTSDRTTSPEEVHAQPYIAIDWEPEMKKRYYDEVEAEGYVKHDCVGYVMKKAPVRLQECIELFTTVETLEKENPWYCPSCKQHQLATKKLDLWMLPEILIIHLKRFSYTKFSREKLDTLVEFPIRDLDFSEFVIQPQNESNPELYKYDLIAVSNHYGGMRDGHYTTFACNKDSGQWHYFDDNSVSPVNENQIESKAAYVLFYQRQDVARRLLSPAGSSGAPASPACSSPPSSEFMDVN
Outline: as §1

[5] = target: T1, UniProt Q5T2D3
T1 sequence (whole entry): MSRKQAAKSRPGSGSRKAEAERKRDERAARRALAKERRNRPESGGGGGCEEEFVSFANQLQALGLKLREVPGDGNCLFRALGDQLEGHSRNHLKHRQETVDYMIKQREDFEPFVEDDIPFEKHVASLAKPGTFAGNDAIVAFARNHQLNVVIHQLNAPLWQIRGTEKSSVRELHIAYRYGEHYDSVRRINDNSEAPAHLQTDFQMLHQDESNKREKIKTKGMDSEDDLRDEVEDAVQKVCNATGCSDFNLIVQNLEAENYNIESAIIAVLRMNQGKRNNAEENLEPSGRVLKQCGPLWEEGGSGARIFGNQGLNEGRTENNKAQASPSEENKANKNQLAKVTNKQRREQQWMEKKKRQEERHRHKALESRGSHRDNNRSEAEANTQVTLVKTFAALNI
Outline: as §1

[6] = target: T2, UniProt Q8TE49
T2 sequence (whole entry): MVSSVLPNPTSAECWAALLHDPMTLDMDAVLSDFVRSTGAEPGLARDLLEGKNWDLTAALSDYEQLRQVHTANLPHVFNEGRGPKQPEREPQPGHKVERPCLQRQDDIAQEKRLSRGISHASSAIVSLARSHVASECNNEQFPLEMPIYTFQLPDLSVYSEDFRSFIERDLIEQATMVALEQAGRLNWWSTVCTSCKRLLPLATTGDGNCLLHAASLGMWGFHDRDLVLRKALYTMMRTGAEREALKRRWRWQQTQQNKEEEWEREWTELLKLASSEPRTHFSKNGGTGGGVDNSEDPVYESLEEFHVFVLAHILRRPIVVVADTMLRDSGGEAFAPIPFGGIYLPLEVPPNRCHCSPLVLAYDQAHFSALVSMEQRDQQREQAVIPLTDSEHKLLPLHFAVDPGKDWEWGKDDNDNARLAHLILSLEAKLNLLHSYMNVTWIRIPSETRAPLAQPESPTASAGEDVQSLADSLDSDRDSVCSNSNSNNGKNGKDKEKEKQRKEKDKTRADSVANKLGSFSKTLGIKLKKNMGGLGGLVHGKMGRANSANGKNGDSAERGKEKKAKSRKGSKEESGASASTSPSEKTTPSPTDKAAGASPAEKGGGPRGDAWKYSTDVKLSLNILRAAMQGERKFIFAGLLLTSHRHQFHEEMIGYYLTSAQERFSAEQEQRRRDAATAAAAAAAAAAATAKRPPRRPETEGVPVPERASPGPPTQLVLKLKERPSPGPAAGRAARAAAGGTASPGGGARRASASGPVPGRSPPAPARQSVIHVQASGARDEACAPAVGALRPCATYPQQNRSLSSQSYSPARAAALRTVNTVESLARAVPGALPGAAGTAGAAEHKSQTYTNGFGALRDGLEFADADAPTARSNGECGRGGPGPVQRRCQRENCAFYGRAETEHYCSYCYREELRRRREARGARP
Outline: as §1

[7] = target: T3, UniProt Q9P2H5
T3 sequence (whole entry): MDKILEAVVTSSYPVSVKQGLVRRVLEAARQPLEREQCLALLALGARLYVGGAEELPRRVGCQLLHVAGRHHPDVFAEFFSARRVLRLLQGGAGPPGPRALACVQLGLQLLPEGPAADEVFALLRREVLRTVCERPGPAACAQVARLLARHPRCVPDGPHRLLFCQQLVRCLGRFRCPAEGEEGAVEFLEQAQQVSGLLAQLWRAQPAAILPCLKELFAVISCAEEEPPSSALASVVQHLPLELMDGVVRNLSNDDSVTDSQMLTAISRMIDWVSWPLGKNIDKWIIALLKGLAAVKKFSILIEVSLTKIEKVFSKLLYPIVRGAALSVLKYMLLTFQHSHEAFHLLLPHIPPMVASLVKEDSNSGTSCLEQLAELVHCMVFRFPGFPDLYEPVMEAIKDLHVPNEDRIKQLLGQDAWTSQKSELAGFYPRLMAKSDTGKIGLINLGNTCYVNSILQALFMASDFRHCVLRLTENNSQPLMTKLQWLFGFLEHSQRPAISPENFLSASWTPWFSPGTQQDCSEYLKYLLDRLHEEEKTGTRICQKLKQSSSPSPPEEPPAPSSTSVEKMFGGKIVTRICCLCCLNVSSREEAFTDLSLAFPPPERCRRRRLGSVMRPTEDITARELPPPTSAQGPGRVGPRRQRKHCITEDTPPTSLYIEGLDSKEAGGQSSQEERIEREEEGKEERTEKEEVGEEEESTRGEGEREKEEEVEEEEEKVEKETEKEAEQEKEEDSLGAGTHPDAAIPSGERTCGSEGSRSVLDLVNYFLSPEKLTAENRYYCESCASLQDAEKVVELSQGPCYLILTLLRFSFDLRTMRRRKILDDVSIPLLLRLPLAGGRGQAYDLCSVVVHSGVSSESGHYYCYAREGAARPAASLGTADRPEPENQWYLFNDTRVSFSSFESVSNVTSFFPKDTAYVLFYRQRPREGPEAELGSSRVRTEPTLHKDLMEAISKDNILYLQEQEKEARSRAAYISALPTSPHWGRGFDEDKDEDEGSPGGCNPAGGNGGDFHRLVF
Outline: as §1

[8] = target: T4, UniProt Q9UGI0
T4 sequence (whole entry): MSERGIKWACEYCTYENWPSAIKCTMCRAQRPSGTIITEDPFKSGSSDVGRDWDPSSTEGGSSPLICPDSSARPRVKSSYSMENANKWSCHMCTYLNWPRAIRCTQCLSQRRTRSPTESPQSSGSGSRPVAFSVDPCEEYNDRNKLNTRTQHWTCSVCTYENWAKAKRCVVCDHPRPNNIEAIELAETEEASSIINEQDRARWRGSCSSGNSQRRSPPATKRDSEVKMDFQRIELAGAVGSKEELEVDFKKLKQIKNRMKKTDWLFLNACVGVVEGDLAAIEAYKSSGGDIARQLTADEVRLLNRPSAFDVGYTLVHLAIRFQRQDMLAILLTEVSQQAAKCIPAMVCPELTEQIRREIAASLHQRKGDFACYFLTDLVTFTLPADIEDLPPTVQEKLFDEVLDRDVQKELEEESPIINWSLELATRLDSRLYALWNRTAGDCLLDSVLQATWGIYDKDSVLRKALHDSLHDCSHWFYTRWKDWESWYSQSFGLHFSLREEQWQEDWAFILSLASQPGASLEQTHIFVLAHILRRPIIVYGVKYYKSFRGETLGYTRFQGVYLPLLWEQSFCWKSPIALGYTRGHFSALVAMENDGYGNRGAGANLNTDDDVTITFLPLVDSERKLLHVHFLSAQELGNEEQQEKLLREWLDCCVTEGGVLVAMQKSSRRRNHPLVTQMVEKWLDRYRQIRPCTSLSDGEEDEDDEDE
Outline: as §1

[9] = target: T5, YOD1 (UniProt Q5VVQ6)
T5 sequence (whole entry): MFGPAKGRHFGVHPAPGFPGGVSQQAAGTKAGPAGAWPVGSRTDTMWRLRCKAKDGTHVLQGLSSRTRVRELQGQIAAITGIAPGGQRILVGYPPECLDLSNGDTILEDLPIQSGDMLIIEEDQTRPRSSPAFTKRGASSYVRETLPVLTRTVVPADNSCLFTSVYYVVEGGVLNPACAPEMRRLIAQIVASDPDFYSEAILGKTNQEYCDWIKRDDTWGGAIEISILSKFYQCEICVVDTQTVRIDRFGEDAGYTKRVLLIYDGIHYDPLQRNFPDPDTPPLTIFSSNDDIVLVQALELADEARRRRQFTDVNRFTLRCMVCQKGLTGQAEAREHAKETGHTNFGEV
Outline: as §1

Measured: log2 ratio of Biotin-Ahx-Ub-VS probe labelling

O=C(CCl)N1CCC(=C(F)CO)C1
inactive: [1] 0.0939 | [2] 0.129 | [3] 0.605 | [4] 0.155 | [5] 0.0125 | [6] -0.47 | [7] -0.115 | [8] -0.16 | [9] 0.406
